Key:
Assay in all cases: PBM binding z-score (relative to random genomic background probes); higher = stronger binding; sequences stand for … in GC…GCGATTGACAGCGTAGAATGAAGG
[1] = system: PPARg:RXRa DBDmut IVT, anti-RXR (DBD mutation: RXRa K156A/R161A, NR concentration 270 nM, RXRa partner concentration 90 nM)
Method in brief: (§1)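 Ligand-free nuclear receptor dimers were applied to custom Agilent 4×180K protein-binding microarrays whose double-stranded probes carried direct-repeat seeds, single-nucleotide variants, half-site ablations and random human genomic background sequences in 34-nt variable regions. Incubation lasted 1 h. Binding z-scores were computed against the random background probes from regression-normalized fluorescence.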

[2] = system: PPARg:RXRa IVT, anti-PPARg (NR concentration 270 nM, RXRa partner concentration 90 nM)
Method in brief: as §1

[3] = system: PPARg DBDmut:RXRa IVT, anti-PPARg (DBD mutation: PPARg1 K132A/R137A, NR concentration 270 nM, RXRa partner concentration 90 nM)
Method in brief: as §1

[4] = system: PPARg DBDmut IVT, anti-PPARg (DBD mutation: PPARg1 K132A/R137A, NR concentration 270 nM)
Method in brief: as §1

[5] = system: PPARg homodimer (NR concentration 180 nM)
Method in brief: as §1

[6] = system: PXR:RXRa (NR concentration 270 nM, RXRa partner concentration 90 nM)
Method in brief: as §1

[7] = system: PXR homodimer (NR concentration 270 nM)
Method in brief: as §1

[8] = system: RARa:RXR (NR concentration 270 nM, RXRa partner concentration 90 nM)
Method in brief: as §1

[9] = system: RARa homodimer (NR concentration 270 nM)
Method in brief: as §1

[10] = system: RARb:RXRa (NR concentration 270 nM, RXRa partner concentration 90 nM)
Method in brief: as §1

Sequence | PBM binding z-score [1] | PBM binding z-score [2] | PBM binding z-score [3] | PBM binding z-score [4] | PBM binding z-score [5] | PBM binding z-score [6] | PBM binding z-score [7] | PBM binding z-score [8] | PBM binding z-score [9] | PBM binding z-score [10]
CGTCCCAGGTCAAAGGTCAGTGAAGAGATGACGG | 2.95 | 5.97 | 0.207 | 0.538 | 3.77 | 6.8 | 1.05 | 8.49 | 1.64 | 5.7
TCATATAGGTTATACAGGTGAAAGTCGGCATCTA | 4.73 | 4.18 | 1.95 | 0.981 | 1.6 | 1.27 | 1.03 | 1.9 | 1.84 | 1.51
CGTCCAAGGTCATAGGAGGTCAGGGAAGACAGAT | 3.02 | 4.92 | 1.73 | 1.82 | 5.03 | 6.9 | 3.35 | 6.79 | 2.46 | 5.31
TAGCTTAGGTCAGATCGGGCCAGTATACGCTATA | -0.166 | 0.996 | 0.561 | -0.217 | 0.322 | 1.24 | -0.17 | 1.68 | -0.0696 | 3.54
GCTACTAGGTCAACTGATGGTCAGCTAAAGCTCG | 8 | 8.03 | 2.65 | 2.15 | 2.57 | 1.75 | -0.307 | 3.07 | 0.12 | 4.25
AATACAGGGCCATCGTAGGCCAGAGTACGCACAG | 0.0782 | 0.608 | 0.846 | -0.0733 | -0.388 | -0.255 | -0.169 | -0.00731 | 0.00973 | 0.931
CGTCCAAGGTCATAGGAGGTCAGTGATGACAGAT | 3.37 | 4.38 | 0.469 | 0.243 | 3.94 | 6.6 | 3.48 | 5.69 | 2.24 | 5.32
TGCCAAAGTTCAAAGGTAACGTAAGTATCCACAC | -0.203 | 3.58 | 0.542 | 1.37 | 4.73 | 6.14 | 4.67 | 7.24 | 1.95 | 5.19
TCGAGTAGGTTAGTCGGGGCATCCAGCCAACATA | 2.28 | 2.09 | -0.561 | 0.0213 | -0.139 | 0.0331 | -0.0889 | 0.263 | -0.138 | 0.628
TCTAGTTGGTCAAAGGTCACCCACTCGAAATGCG | 3.63 | 6.67 | 1.96 | 2.09 | 6.47 | 6.1 | 1.35 | 7.69 | 3.37 | 4.9
TTACCAAGGTGAGCTGAGGTCGTAGATCCAACTC | 0.925 | 1.67 | -0.714 | -0.674 | -0.332 | 4.2 | -0.58 | 2.1 | -0.84 | 1.85
CGTACTGGGCCACGAAAGGTCATTGATTCAGTGA | 5.64 | 5.82 | 1.54 | 0.503 | 4.05 | 5.71 | 2.11 | 5.78 | 1.22 | 4.17
AGAACGAGGGAAATGAGTTGATAGCACGGGTGGC | -0.231 | -0.564 | 0.432 | -0.941 | -0.441 | -0.411 | 0.0651 | -0.474 | -0.0061 | -0.45
TCAGAAAGGTGAAGGTAACTCAGGTACGCAGTCG | 4.06 | 2.93 | 0.125 | 0.136 | 0.958 | 1.12 | 0.164 | 1.88 | 0.504 | 3.25
CCTAGCAGGCCAATCTGGGTCAGTCAAGGCTTGA | 3.27 | 3.61 | -0.788 | -1.02 | -0.0146 | 0.0599 | -0.751 | 0.0549 | -0.68 | 1.28
CCTTGGAGGACAGAAGGTCAGAGCTGTCCGCTTT | 0.658 | 1.17 | -1.14 | -2.25 | 1.98 | 1.69 | 0.0669 | 2.36 | 0.737 | 3.29
TTGAGTAGGTTACCAATGGGGCATTCAGCTTTCT | 4.77 | 4.38 | 0.923 | 0.772 | 0.846 | 0.242 | -0.056 | 0.279 | 0.0397 | 1.19
GCTGCTATGTCAACTGATGGTCAGCTAAAGCTCG | 0.616 | -0.0594 | -1.42 | -1.27 | -1.18 | -0.32 | -0.913 | -0.149 | -1.19 | 0.753
TCTTGTAGATCAACAGGAGGTTAAGTAAGATCGA | 1.56 | 0.854 | 0.235 | 0.997 | -0.29 | 0.916 | -0.272 | 1.46 | 0.0899 | 0.659
ACCTCTAGGTAAAGTTCAGTGAAAGATCGATAGA | 1.91 | 1.47 | -0.268 | 0.284 | 0.684 | 1.61 | 1.03 | 0.806 | 0.172 | 2.41
CGTCCATGGTCAGCAGGTCAGTGAAAGCGACGTG | 0.0989 | 0.518 | -0.843 | -0.979 | -0.43 | 0.159 | -0.486 | 0.728 | -0.616 | 2.28
CAAACTGGGTCAAAGGTCAAAGTCGAGCCAACCA | 8.32 | 8.37 | 2.08 | 2.33 | 4.84 | 6.91 | 2 | 8.83 | 2.4 | 5.44
CCGGACAGGTGAGAAGGTAACTCAGCCTCGATTA | 1.04 | 0.612 | -0.39 | -1.64 | 0.569 | -0.415 | -0.227 | -0.262 | 0.0296 | 0.711

— the supplement of paper PMC6555819
